# Measurements: PubChem BioAssay
# The source made the active and inactive calls.
# Experiments:
# [1] = optical density shifts of acrAB sulA E. coli – strain DRC41, OD650, 48 h, E. coli filamentation inducer project, primary screen (AID 1152); settings: higher = more signal, called active from +8 up or from −8 down;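 also: E. coli MC1000 strain DRC41 lacking acrAB efflux pump and sulA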
# [2] = probe aLefty1 binding on compound microarray – biochemical, small-molecule microarray, 635/667 nm fluorescence, primary screen (AID 1153); settings: higher = more signal;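 also: score merges spot fluorescence with signal-to-noise ratio from the scanned slide images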
# [3] = plasmodial surface anion channel blockers, osmotic lysis – cell-based, P. falciparum Indochina, OD700, 1 h, primary screen (AID 1154); settings: P. falciparum Indochina infected RBC osmotic lysis, higher = more signal, called active from +8 up or from −8 down
# [4] = plasmodial surface anion channel blockers, osmotic lysis – cell-based, P. falciparum Indochina, OD700, 2 h, primary screen (AID 1155);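 also: lysis reports solute entry through the parasite surface anion channel PSAC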; settings: P. falciparum Indochina infected erythrocytes, higher = more signal, called active from +8 up or from −8 down
# [5] = changes in parasitized red cell lysis, either direction – P. falciparum Indochina, OD700, 3 h, PSAC antagonist project, primary screen (AID 1156); settings: P. falciparum-infected erythrocytes, osmotic lysis, higher = more signal, called active from +8 up or from −8 down
# [6] = plasmodial surface anion channel blockers, osmotic lysis – cell-based, P. falciparum Indochina, OD700, 18 h, primary screen (AID 1157); settings: P. falciparum Indochina infected erythrocytes, osmotic lysis OD700, 18 h; higher = more signal, called active from +8 up or from −8 down
# [7] = S6 kinase pathway phospho-S6 level changes – cell-based, A549, cytoblot, luminescence, serum-stimulated, primary screen (AID 1158); settings: 5 h, higher = more signal;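 also: serum-stimulated A549 lung adenocarcinoma cells; signal is phosphorylated S6 detected by cytoblot immunostaining with HRP secondary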
# [8] = molecular target: NADPH oxidase 2 (Homo sapiens) (UniProt P04839); assay: compounds shifting NOX2 Amplex Red fluorescence – cell-based, HEK293-NOX2, PMA-stimulated, NOX inhibitor project, primary screen (AID 1159); settings: 45 min, higher = more signal, called active from +8 up or from −8 down; also: test concentration not given here
# [9] = molecular target: NADPH oxidase 4 (Homo sapiens) (UniProt Q9NPH5); assay: compounds shifting NOX4 Amplex Red fluorescence – cell-based, HEK293-NOX4, tetracycline-induced, NOX inhibitor project, primary screen (AID 1160); settings: HEK293-NOX4, Amplex Red H2O2 fluorescence, 45 min; higher = more signal, called active from +8 up or from −8 down
# [10] = molecular target: NADPH oxidase 5 (Homo sapiens) (UniProt Q96PH1); assay: compounds shifting NOX5 Amplex Red fluorescence – cell-based, HEK293-NOX5, NOX inhibitor project, primary screen (AID 1161); settings: HEK293-NOX5, ionomycin, 45 min, higher = more signal
# [11] = compound effects on lung adenocarcinoma cell viability – A549, calcein-AM fluorescence, 48 h, basal, profiling panel (AID 1162); settings: higher = more signal; also: test concentration not given here
# [12] = compound effects on differentiated 3T3-L1 adipocyte viability – cell-based, 3T3-L1 adipocytes, calcein-AM fluorescence, 48 h, basal, profiling panel (AID 1163); settings: 3T3-L1 adipocytes viability, higher = more signal; also: test concentration not given here
# [13] = compound effects on hepatocellular carcinoma cell viability – HepG2, calcein-AM fluorescence, 48 h, basal, profiling panel (AID 1164); settings: higher = more signal; also: test concentration not given here
# [14] = compound effects on multiple myeloma cell viability – MM1S, calcein-AM fluorescence, 48 h, basal, profiling panel (AID 1165); settings: higher = more signal;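 also: viability of MM1S multiple myeloma cells under basal unstimulated conditions; test concentration not given here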
# [15] = calcein-AM signal in unstimulated myeloma cells – cell-based, calcein-AM fluorescence, 48 h, PK04 Diversity Set, profiling panel (AID 1166); settings: RPMI8226 myeloma viability, higher = more signal;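 also: cells grown under basal conditions without added stimulus; test concentration not given here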
# [16] = JC-1 mitochondrial signal, unstimulated HepG2 cells – cell-based, JC-1 fluorescence, 24 h, 100 nL compound, profiling panel (AID 1167); settings: HepG2 mitochondrial potential, higher = more signal; also: test concentration not given here
# [17] = JC-1 mitochondrial signal, unstimulated adipocytes – cell-based, JC-1 fluorescence, 3T3-L1 adipocytes, 24 h, 100 nL compound, profiling panel (AID 1168); settings: JC-1 mitochondrial fluorescence, higher = more signal, called active from +8 up or from −8 down; also: test concentration not given here
# [18] = JC-1 mitochondrial signal, unstimulated myeloma cells – cell-based, JC-1 fluorescence, RPMI8226, 24 h, 100 nL compound, profiling panel (AID 1169); settings: JC-1 mitochondrial potential fluorescence, higher = more signal; also: test concentration not given here
# [19] = JC-1 mitochondrial signal, unstimulated MM1S myeloma – cell-based, JC-1 fluorescence, 24 h, 100 nL compound, profiling panel (AID 1170); settings: MM1S mitochondrial potential, higher = more signal; also: test concentration not given here
# [20] = resazurin metabolic signal in A549 cells – cell-based, resazurin fluorescence, 24 h, PK04 Diversity Set, profiling panel (AID 1171); settings: A549 viability, higher = more signal, called active from +8 up or from −8 down; also: test concentration not given here
# Chain of NADPH oxidase 4 (Homo sapiens) (Q9NPH5 whole entry, looked up): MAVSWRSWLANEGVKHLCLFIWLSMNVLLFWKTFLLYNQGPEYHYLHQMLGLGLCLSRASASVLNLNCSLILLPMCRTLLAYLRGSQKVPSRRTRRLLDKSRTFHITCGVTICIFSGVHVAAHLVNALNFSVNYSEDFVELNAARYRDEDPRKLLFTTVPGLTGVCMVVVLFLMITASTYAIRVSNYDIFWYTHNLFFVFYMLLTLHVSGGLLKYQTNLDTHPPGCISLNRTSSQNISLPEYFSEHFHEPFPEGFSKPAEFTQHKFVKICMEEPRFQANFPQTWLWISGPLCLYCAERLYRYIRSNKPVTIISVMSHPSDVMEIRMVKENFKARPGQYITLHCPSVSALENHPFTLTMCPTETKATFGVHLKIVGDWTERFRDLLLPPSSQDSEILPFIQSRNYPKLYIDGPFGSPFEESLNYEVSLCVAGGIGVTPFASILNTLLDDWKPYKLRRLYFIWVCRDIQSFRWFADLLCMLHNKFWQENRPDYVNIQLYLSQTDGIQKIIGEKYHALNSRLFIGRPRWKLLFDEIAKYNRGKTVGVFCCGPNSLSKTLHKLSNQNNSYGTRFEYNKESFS
# Chain of NADPH oxidase 2 (Homo sapiens) (P04839 whole entry, looked up): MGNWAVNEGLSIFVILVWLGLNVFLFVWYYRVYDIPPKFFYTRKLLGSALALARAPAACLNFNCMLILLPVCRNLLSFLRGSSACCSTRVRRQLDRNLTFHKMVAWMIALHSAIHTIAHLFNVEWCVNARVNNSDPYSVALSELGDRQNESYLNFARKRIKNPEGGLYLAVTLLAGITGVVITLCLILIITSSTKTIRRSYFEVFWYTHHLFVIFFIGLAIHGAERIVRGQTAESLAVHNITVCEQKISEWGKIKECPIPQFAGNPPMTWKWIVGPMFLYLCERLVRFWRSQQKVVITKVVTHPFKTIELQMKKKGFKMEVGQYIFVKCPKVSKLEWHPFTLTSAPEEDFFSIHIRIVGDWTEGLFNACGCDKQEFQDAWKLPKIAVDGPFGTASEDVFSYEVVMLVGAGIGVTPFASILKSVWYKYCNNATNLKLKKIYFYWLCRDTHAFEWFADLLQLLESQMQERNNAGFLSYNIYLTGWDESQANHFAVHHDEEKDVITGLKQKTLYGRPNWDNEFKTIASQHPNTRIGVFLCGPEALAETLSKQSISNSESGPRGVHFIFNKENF
# Chain of NADPH oxidase 5 (Homo sapiens) (Q96PH1 whole entry, looked up): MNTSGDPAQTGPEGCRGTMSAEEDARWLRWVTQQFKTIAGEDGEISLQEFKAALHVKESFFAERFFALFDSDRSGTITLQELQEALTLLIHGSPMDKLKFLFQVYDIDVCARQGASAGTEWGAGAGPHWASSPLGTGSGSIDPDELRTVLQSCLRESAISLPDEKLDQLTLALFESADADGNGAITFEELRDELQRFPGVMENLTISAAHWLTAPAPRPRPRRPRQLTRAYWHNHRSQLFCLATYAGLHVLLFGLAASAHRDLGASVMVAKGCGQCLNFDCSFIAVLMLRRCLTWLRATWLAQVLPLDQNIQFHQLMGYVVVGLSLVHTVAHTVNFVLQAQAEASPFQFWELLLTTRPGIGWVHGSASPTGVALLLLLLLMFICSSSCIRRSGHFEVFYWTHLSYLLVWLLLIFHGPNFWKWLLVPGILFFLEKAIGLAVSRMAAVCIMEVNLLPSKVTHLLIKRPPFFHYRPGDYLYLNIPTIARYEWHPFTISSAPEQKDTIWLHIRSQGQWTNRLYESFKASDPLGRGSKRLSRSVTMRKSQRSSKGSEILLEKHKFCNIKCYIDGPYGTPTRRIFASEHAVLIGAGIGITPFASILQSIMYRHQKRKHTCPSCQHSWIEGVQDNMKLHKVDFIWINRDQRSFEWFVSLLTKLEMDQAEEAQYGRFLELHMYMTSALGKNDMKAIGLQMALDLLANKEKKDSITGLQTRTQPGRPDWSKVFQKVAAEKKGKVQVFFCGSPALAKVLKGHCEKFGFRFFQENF
SMILES,z-score [1],composite z-score [2],z-score [3],z-score [4],z-score [5],z-score [6],z-score [7],z-score [8],z-score [9],z-score [10],z-score [11],z-score [12],z-score [13],z-score [14],z-score [15],z-score [16],z-score [17],z-score [18],z-score [19],z-score [20]
COc1ccc(O[C@@H]2[C@H](O)CO[C@H]2C=CC#Cc2ccccc2)cc1,-0.939 (inactive),-0.147,2.74 (inactive),0.488 (inactive),0.356 (inactive),0.0508 (inactive),-0.367,0.0749 (inactive),1.23 (inactive),1.46,-0.128,0.392,0.0395,-2.54,-0.0849,-0.445,-0.403 (inactive),0.617,0.113,0.357 (inactive)
CO[C@H]1O[C@H](CO)[C@@H](OC(=O)Nc2ccc3c(c2)OCO3)[C@H](OC(=O)Nc2ccccc2-c2ccccc2)[C@@H]1OC(=O)Nc1ccccc1-c1ccccc1,0.181 (inactive),0.298,2.44 (inactive),1.7 (inactive),0.433 (inactive),1.14 (inactive),-0.0879,2.75 (inactive),-0.0563 (inactive),-0.303,-0.89,-0.0426,-0.251,-0.624,-0.775,-0.121,1.34 (inactive),-1.11,0.481,-1 (inactive)
CC(C)[Si]1(C(C)C)O[C@@H](c2ccccc2)c2cc(C3CC3)nc(-c3ccccc3)c21,-1.02 (inactive),-0.108,1.27 (inactive),0.389 (inactive),-0.0854 (inactive),-0.0349 (inactive),0.19,-0.305 (inactive),0.504 (inactive),0.0972,-0.447,-0.483,-0.244,-2.2,-1.35,-1.8,-0.092 (inactive),-0.781,-0.192,1.44 (inactive)
C=C(COC)/C(=C/C[C@H](OC(=O)c1ccncc1)c1ccc(CO)o1)c1cc(C(=O)OC)ccc1OC,0.165 (inactive),0.188,2.65 (inactive),0.189 (inactive),0.656 (inactive),0.013 (inactive),-0.0278,-0.564 (inactive),0.0937 (inactive),-0.413,-1.2,-0.256,-0.981,-0.43,-0.111,-0.47,-1.01 (inactive),0.126,0.00652,0.451 (inactive)
Cc1ccc(C2CC=C(C(=O)O)CN2S(=O)(=O)c2ccc(C)cc2)cc1 (stereo not given),-1.29 (inactive),-0.0294,1.26 (inactive),0.838 (inactive),0.927 (inactive),0.98 (inactive),-0.51,-0.446 (inactive),-1.44 (inactive),0.321,-0.789,0.171,-1.04,-1.07,-1.65,-0.0791,-0.516 (inactive),-0.187,-0.296,-0.716 (inactive)
CO[C@@H]1COC(=O)CC=C[C@@H](C)COC(=O)[C@H](COCc2ccccc2)NC(=O)CC=C[C@H]1C,-0.0825 (inactive),-0.363,0.391 (inactive),0.331 (inactive),0.195 (inactive),0.403 (inactive),-0.186,0.978 (inactive),-1.24 (inactive),0.941,0.248,0.268,0.351,-0.987,-0.382,0.575,-0.407 (inactive),-0.873,1.61,-0.653 (inactive)
CO[C@H]1COC(=O)[C@H](C)COC(=O)CC=C[C@@H](C)[C@H](OC)COC(=O)CC=C[C@@H]1C,0.738 (inactive),-0.196,-0.654 (inactive),-0.285 (inactive),-0.654 (inactive),-0.188 (inactive),0.648,-0.347 (inactive),0.0281 (inactive),0.625,0.593,-0.101,0.968,0.191,-0.0736,0.69,0.0241 (inactive),0.405,0.601,0.239 (inactive)
O=C1O[C@@H](c2ccccc2)[C@@H](c2ccccc2)N2[C@@H](c3ccccc3OCCO)[C@]3(C(=O)Nc4ccc(C#CCCO)cc43)[C@@H](C(=O)O)[C@H]12,0.0825 (inactive),1.66,1.32 (inactive),-2.1 (inactive),0.152 (inactive),-2.06 (inactive),1.47,0.559 (inactive),-0.438 (inactive),-0.847,-0.622,1.78,-0.173,-1.43,-1.98,0.259,-0.881 (inactive),-0.231,-0.641,-0.0647 (inactive)
CC(C)[C@H](NC(=O)OC(C)(C)C)[C@@H](O)CC(=O)OC(C)(C)C,-0.703 (inactive),-0.0197,0.775 (inactive),0.269 (inactive),0.835 (inactive),0.128 (inactive),0.242,1.33 (inactive),-1.02 (inactive),1.04,0.403,1.24,0.026,0.793,-0.229,0.251,-0.689 (inactive),0.62,1.06,-1.54 (inactive)
